Data reported in PubChem BioAssay.
Active and inactive are the calls of the source.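 Rule for the calls: active = signal rise over 3 SD above mean of control wells given weak agonist, in both repeats and first screen; inactive = the rest.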

Test system: TRPC4 (mouse), co-expressed with 5HT1a in HEK293
Experiment: calcium flux potentiators in TRPC4/5HT1a cells, confirmation, counter-screen for TRPC4 potentiator project, cell-based, second counter screen, HEK293 TRPC4/5HT1a, Fluo-4 (AID 434979)
Details: Fluo-4 calcium flux, at 10 µM, serotonin added at its EC20 dose

Row | SMILES | outcome
1 | CC(C)C(NC(=O)c1ccc(C(C)(C)C)cc1)C(=O)NCC(c1ccccc1)N(C)C (centres undefined) | inactive
2 | CN(C)CCCN(C(=O)c1ccc(S(=O)(=O)N2CCCC2)cc1)c1nc2c(F)cc(F)cc2s1 | inactive
3 | CCC1CCCCN1CCN1C(=O)C2C(C(=O)Nc3ccc(OC)cc3)C3C=CC2(O3)C1C(=O)NC1CCCCC1 (centres undefined) | inactive
4 | Cc1cc(Nc2ccc(C)c(C)c2)c2ccccc2n1 | inactive
5 | CCCc1nc2ccccc2n1Cc1ccccc1OC | inactive
6 | CCCCOc1ccc(Nc2cc(Cl)ccc2C(=O)O)cn1 | inactive
7 | N#Cc1c(N)sc2c1CCCCCC2 | inactive
8 | Cc1cc(OCc2cc(C(=O)NCCN3CCCCC3CO)no2)cc(C)c1Cl (centres undefined) | inactive
9 | Cc1cccc(C)c1-n1cccc1/C=C1\SC(=S)N(c2cccc(C(=O)O)c2)C1=O | inactive
10 | Clc1ccc(COc2ccccc2CNCc2cccnc2)cc1 | inactive
11 | C=CCOc1ccc(C2CC(C)=NN2c2ccccc2)cc1 (centres undefined) | inactive
12 | CCCCN=C(Nc1ccc(Cl)cc1)c1cccnc1 | inactive
13 | OCc1ccccc1CNCc1ccccc1 | inactive
14 | Cc1ccc(Nc2cc(C)nc3ccc(C)cc23)cc1 | inactive
15 | C=CCSc1nnc2n(-c3ccccc3OC)c(=O)c3c4c(sc3n12)CCC4 | inactive
16 | Cc1ccc(NC(=O)CN2CCc3ccccc3C2)cc1F | inactive
17 | c1ccc(CN2CCN(Cc3c[nH]c4ccccc34)CC2)cc1 | inactive
18 | OCCNc1nc2ccccc2n1CCN1CCCCC1 | inactive
19 | COc1ccc(NC(=O)c2c[nH]n3c(=O)cc(C4CCN(C(=O)OC(C)(C)C)CC4)nc23)cc1Cl | inactive
20 | CC1CCCN1CC#CC(O)(c1ccccc1)c1ccccc1 (centres undefined) | inactive

Row | SMILES | outcome
21 | CCOC(=O)c1c(N)sc(C(O)(C(F)(F)F)C(F)(F)F)c1-c1ccccc1 | inactive
22 | CCCCN(Cc1ccccc1)C(=O)C1CCN(Cc2sccc2C)CC1 | inactive
23 | CCc1ccc2nc3nc(C)cc(C)c3c(N)c2c1 | inactive
24 | Cc1ccc(C)c(S(=O)(=O)/N=C2\C=C(NS(=O)(=O)c3ccccc3)C(=O)c3ccccc32)c1 | inactive
25 | Cc1ccn2c(-c3csc(NCc4ccco4)n3)c(C)nc2c1 | inactive
26 | CCCCC(=O)N(c1ccc(C(=O)O)cc1)c1nc(-c2ccc(Cl)cc2)c(CC)s1 | inactive
27 | CC(=O)c1ccc2c(c1)N(C)c1ccccc1S2 | inactive
28 | Cc1ccc2c(c1)N(C(=O)CCC(=O)Nc1ccccc1Br)CC(C)O2 (centres undefined) | inactive
29 | OCC1(CCCc2ccccc2)CCN(Cc2cc(F)ccc2F)CC1 | inactive
30 | CC(C)c1ccc(S(=O)(=O)/N=C2\C=C(NS(=O)(=O)c3ccccc3)C(=O)c3ccccc32)cc1 | inactive
31 | Cc1cc(NCc2ccccc2)nc(N2CCOCC2)n1 | inactive
32 | CCOc1ccc(NC(=O)c2c[nH]n3c(=O)cc(C4CCN(C(=O)OC(C)(C)C)CC4)nc23)cc1 | inactive
33 | COCCn1c(SCc2cc(C(C)=O)ccc2OC)nc2cc(Cl)ccc2c1=O | inactive
34 | CCc1cc(C(c2cccc(OC)c2)N2CCOCC2)c(NC(=O)c2ccccc2)s1 (centres undefined) | inactive
35 | CC(=O)Nc1ccc(S(=O)(=O)NC2=C(N3CCN(Cc4ccccc4)CC3)C(=O)c3ccccc3C2=O)cc1 | inactive
36 | COc1ccc(C2=NN(C(=O)c3ccccc3)C(c3ccc(OC)c(OC)c3)C2)c(O)c1 (centres undefined) | inactive
37 | COc1cccc(CNC(=O)CCC2CCCN(Cc3cc(Cl)ccc3O)C2)c1 (centres undefined) | inactive
38 | Cc1c(CN2CCC(n3nccc3NC(=O)CCc3ccccc3)CC2)cnn1C | inactive
39 | CCOC(=O)C(C)Sc1nc2c(c(=O)[nH]c(=O)n2C)n1Cc1ccc(Cl)cc1 (centres undefined) | inactive
